Source: PubChem BioAssay
An excerpt weighted towards active compounds, which were near 4.8% of everything screened.
ssDAF12 agonist = S. stercoralis DAF-12 activation, primary screen. AID 652126. HEK293 ssDAF-12/GRIP1 lit1-tk-luc reporter, luminescence; % of 3 µM dafachronic acid response. activation, % at 6.8 µM. 1% of 370,000 active;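 active means activation above the mean over all tested compounds plus 3 SD, cut at about 0.9% in these data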;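 further: 0% = DMSO-only wells and 100% = 3 µM delta7-dafachronic acid wells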
hcDAF12 agonist = activates DAF-12 receptor from parasite H. contortus. 1.4% of 370,000 active. activation, % at 6.8 µM. HEK293 hcDAF-12 lit1-tk-luc reporter, luminescence; 0% DMSO, 100% Δ7-dafachronic acid;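 active means activation above the mean of all tested compounds plus 3 SD, cut at about 5.5% in these data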;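 further: 100% = response to 3 µM Δ7-dafachronic acid high control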
hgDAF-12 ag = activates the H. glycines DAF-12 receptor ligand-binding domain; HEK293 GAL4-hgDAF12 UAS-luciferase reporter, agonist luminescence; normalized to butyrate control; activation, % at 6.8 µM; 1.8% of 370,000 active;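 active means activation above a cutoff set at the mean of all screened compounds plus 3 SD, cut at about 10% in these data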;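 further: 0% = DMSO wells and 100% = sodium butyrate wells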
SMARCA2 act = activators of SMARCA2 function; MG213 cells, MMTV-luciferase reporter, dexamethasone, overnight; activation, % at 9.1 µM; AID 652017; 1% of 370,000 active; in the data active means activation above about 7.8%;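 further: 0% = vehicle wells and 100% = reference activator wells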
DAX1 inh-1 = inhibitors of DAX1 repression of SF-1 activated StAR promoter | HEK293T StAR-luciferase reporter, SF-1/DAX-1 repression relief | 1.1% of 370,000 active | AID 652010 | inhibition, % at 6.8 µM;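 active means inhibition above the mean over all tested compounds plus 3 SD, cut at about 3.6% in these data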;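 further: 0% = DAX-1 cells with DMSO and 100% = cells lacking DAX-1 with DMSO; higher inhibition means more luminescence from relief of DAX-1 repression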
DAX1 inh-2 = inhibitors of human orphan nuclear receptor DAX1 (NR0B1) | P51843 | HEK293 Gal4-DAX1 luciferase reporter, luminescence | inhibition, % at 6.75 µM | 0.99% of 340,000 active;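 active means inhibition above the mean over all tested compounds plus 3 SD, cut at about 4.2% in these data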;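 further: 0% = DAX1-transfected cells with DMSO and 100% = empty-vector control cells with DMSO; inhibition shows as a rise in luminescence from relieved DAX1 repression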
Target sequence (P51843 207-470 limits assumed): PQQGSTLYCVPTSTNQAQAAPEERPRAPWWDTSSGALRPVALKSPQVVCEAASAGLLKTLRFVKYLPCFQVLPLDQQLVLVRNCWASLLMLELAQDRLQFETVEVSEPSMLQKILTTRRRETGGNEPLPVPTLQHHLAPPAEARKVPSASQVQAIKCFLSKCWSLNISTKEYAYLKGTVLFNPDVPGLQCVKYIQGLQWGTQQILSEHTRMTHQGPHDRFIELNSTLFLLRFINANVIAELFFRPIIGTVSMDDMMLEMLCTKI
Active calls of the source: *; nt = no result shown.

SMILES	ssDAF12 agonist	hcDAF12 agonist	hgDAF-12 ag	SMARCA2 act	DAX1 inh-1	DAX1 inh-2
CC1(C(=O)N/N=C/c2c(F)c(F)c(F)c(F)c2F)CC1(Cl)Cl (stereo not given)	-1.9	-1.0	0.1	-4.2	-0.5	1.5
CN(C)c1ccc(P(=O)(OCc2ccccc2)C(O)c2ccccc2)cc1 (stereo not given)	-2.0	-0.4	-3.1	0.0	-0.2	4.3*
Cc1nc2nc(-c3ccccc3)nn2c(C)c1Cl	0.9*	5.6*	7.0	5.1	1.9	1.6
N=c1oc2ccc(Cl)cc2cc1C(=O)NC1CCCCCC1	0.0	3.7	0.4	-1.3	0.4	0.6
CC(OC(=O)c1cccnc1Cl)C(=O)Nc1ccc(S(N)(=O)=O)cc1 (stereo not given)	-2.1	-0.6	0.9	-1.0	-0.3	6.2*
CC(C)(C)c1ccc(-c2cc(NC(=O)Cc3c[nH]c4ccccc34)ccc2Nc2cccnc2)cc1	1.7*	3.0	1.7	-3.3	-0.2	nt
COc1ccc(C(C(=O)NCc2ccccc2)N(Cc2cccnc2)C(=O)c2snc(C(N)=O)c2N)cc1OC (stereo not given)	-1.4	0.4	-2.8	1.3	-0.1	4.3*
S=C(NCCCc1cnc[nH]1)NCCCN(Cc1ccc(Cl)cc1)c1ccc(Br)cn1	-1.5	-3.2	-7.3	-4.8	-6.2	nt
COCCNc1nc2ccccc2n2cnnc12	-1.2	-0.7	-0.8	1.4	0.0	4.3*
CC(C)c1ccc(NC(=O)C2CCCN(S(=O)(=O)c3cnc[nH]3)C2)cc1 (stereo not given)	-1.4	-1.5	0.5	1.4	0.2	5.5*
CCOc1cc(/C=C2\SC(=S)N(Nc3ccccc3)C2=O)ccc1O	-0.9	0.0	3.3	3.9	1.3	-0.1
CC1=CC(C)C2(COC(c3ccc[n+](C)c3)OC2)C(C)C1 (stereo not given)	-1.4	-1.6	3.9	-0.2	-1.3	1.4
Cc1cc(C)c(NN=c2c(=O)c3ccccc3c2=O)c(C)c1	-1.1	0.0	3.3	7.3	-0.2	2.9
c1ccc2c(c1)CCCN2c1nc(N2CCOCC2)nc(N2CCOCC2)n1	-0.1	0.0	0.2	-2.2	-1.0	0.8
Cc1ccccc1OCCCC(=O)NCc1ccco1	-1.0	-1.9	0.9	0.5	-0.7	4.4*
O=C(Cc1nnc(NC(=O)Nc2ccc(F)cc2)s1)Nc1ccccc1	1.1*	-0.9	-3.6	-0.5	-0.1	0.9
O=C(Nc1cccc(Cl)c1)NC1CCS(=O)(=O)C1 (stereo not given)	-0.7	-1.2	-0.6	0.1	-0.3	-0.7
Cc1cccc(NC(=S)NNc2cccc(Cl)c2)c1	1.0*	3.3	1.3	-1.4	-0.2	-0.7
O=C(Nc1cc(N2CCOCC2)ncn1)c1ccccc1	-1.5	-0.6	3.8	1.4	0.7	1.6
CCNS(=O)(=O)c1ccc(CCC(=O)N2CCCC2)cc1	-1.1	-1.7	-0.6	-2.3	-0.6	5.1*
CC(=O)Nc1cc(-c2ccccc2)cn2c(-c3ccc(F)c(Cl)c3)cnc12	-1.4	0.5	-0.9	-3.2	-0.2	nt
N#CCCN/N=C(/Cc1nc2ccccc2[nH]1)c1cccc(Cl)c1	1.3*	3.5	1.4	0.9	0.0	-0.2
CCOc1ccccc1N(C(=O)Nc1ccc(Cl)cc1)C1=NCCS1	-0.9	4.8	1.9	3.0	0.5	-0.6
COc1cccc(-c2cc(NC=O)c3ncc(-c4ccc(C(C)=O)cc4)n3c2)c1	-0.2	5.0	10.8*	-1.5	-4.6	nt
Cc1ccc(/C=N/NC(=O)CNC(=O)c2ccc(C)c([N+](=O)[O-])c2)o1	-1.5	-0.5	-0.3	-3.9	-0.5	1.5
SMILES	ssDAF12 agonist	hcDAF12 agonist	hgDAF-12 ag	SMARCA2 act	DAX1 inh-1	DAX1 inh-2
COc1ccc(N(C(C)=O)S(=O)(=O)c2cc(OC)ccc2OC)cc1	-0.8	-1.2	-1.3	-1.2	0.3	-0.1
CCCOc1cccc(C2C(C(=O)c3ccc(C)o3)=C(O)C(=O)N2CCN2CCOCC2)c1 (stereo not given)	-0.8	5.8*	1.1	-1.0	-0.2	0.8
CCOc1ccc(S(=O)(=O)Nc2cccc(C(=O)NCCCN3CCOCC3)c2)cc1	-1.7	1.3	-0.1	-2.8	0.1	0.7
O=S(=O)(c1ccc(Br)cc1)N1CCOC12CCCCC2	-1.1	0.8	2.1	-0.7	-0.6	nt
Cc1ccc(/C=C(\C#N)C(=O)NC(C)C)o1	-1.1	-2.3	0.0	-1.0	-0.1	1.1
COc1ccccc1/C=C/c1ccc2cccc(O)c2n1	0.0	5.5	4.6	6.1	0.7	2.5
CCn1c(SCc2nc3ccccc3c(=O)[nH]2)nnc1C(C)NC(=O)c1ccccc1 (stereo not given)	-0.7	0.3	-1.0	0.9	0.1	-0.1
COc1ccc(-n2c(SCC(N)=O)nnc2-c2ccco2)cc1	0.6	3.5	5.3	2.8	0.5	4.5*
c1csc(C2=Nn3c(nnc3-c3ccncc3)SC2)c1	-1.7	-2.5	3.2	-0.8	-0.8	-0.9
Clc1cccc(-c2ccc(-c3nc4ccccn4c3NCc3ccccc3)cc2)c1	1.8*	1.7	7.0	3.2	0.9	0.1
O=C(CN1CCC(n2nnc3cc(F)ccc32)CC1)NC1CCCCC1	-0.6	-0.1	-2.1	0.8	-0.1	0.4
O=C(Nc1nc2ccccc2[nH]1)c1cc(F)cc(F)c1	0.7	5.6*	10.4	7.6	1.6	0.7
O=C(COC(=O)c1cc[n+]([O-])cc1)Nc1ccc(SC(F)F)cc1	1.2*	0.1	1.4	3.8	0.8	-0.1
COc1cc(/C=C/c2cc[n+](C)cc2)ccc1OCC(=O)Nc1ccccc1	-0.7	0.6	1.4	-1.4	0.3	1.7
Cc1cc(C(=O)Nc2cc(C(C)(C)C)on2)c(C)o1	-0.6	2.2	3.8	-0.1	0.7	6.3*
Clc1ccc(-n2ncc3c(NCc4cccs4)ncnc32)cc1	-1.0	0.2	3.3	2.7	0.7	2.6
COc1ccccc1-c1nc(-c2ccc(Br)cc2)no1	1.5*	5.8*	9.3	4.5	1.4	2.4
Cc1cc(C(=O)CN2C(=O)NC3(CCCCC3)C2=O)c(C)n1Cc1ccco1	2.6*	4.4	11.3*	3.7	4.0*	7.1*
CSc1cccc(NC(=O)CSc2ncccc2C(=O)Oc2cccc([N+](=O)[O-])c2)c1	1.4*	1.6	2.8	1.2	-0.5	-0.5
O=C(NC(=S)Nc1ccc(N2CCCCC2)cc1)c1ccco1	-0.2	4.9	12.8*	-1.4	3.3	2.8
CCN(CC(=O)NCc1ccncc1)S(=O)(=O)c1cc(Cl)ccc1Cl	-1.1	-2.8	3.2	-2.6	0.0	4.2*
Nc1cc(=O)[nH]c(SCCSc2ccccc2)n1	-1.0	-3.5	-0.7	-0.4	0.4	-0.5
CCN1C(=S)SC(=O)C1=C1C=C(C)N(CCO)C(C)=C1	-0.1	1.7	11.5*	7.2	3.8*	4.0
O=C(CSc1nnc(CNC(=O)c2ccccc2)o1)NCCc1ccccc1	-1.0	-1.1	-2.1	2.0	0.9	0.0
Cc1cccc(-c2ccc3c(c2)C2CC3CCN2Cc2ccc3c(c2)OCO3)c1 (stereo not given)	-0.2	-1.2	-0.4	-4.7	4.0*	-0.6
Cc1cc(Cl)ccc1NC(=O)/N=C1/NC(=O)CS1	1.1*	0.7	-1.1	-0.2	0.6	nt
